Neddylation inh: inhibitors of human cullin neddylation; calls only at 25 µM; TR-FRET cullin neddylation, biochemical; 360,000 tested, 0.58% active; P61081+Q13564; in the data active = inhibition above about 36%
LEDGF integ inh: blocks HIV-1 LEDGF/p75-dependent DNA integration. TR-FRET IN-LEDGF/p75 DNA integration, Eu/Cy5. inhibition, % at 3.7 µM. 370,000 tested, 0.64% active;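 active = inhibition above the screen-wide mean plus 3 SD, cut at about 13% in these data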;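 also: signal is the Cy5 over europium emission ratio at 671 and 618 nm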
proKLK7 act: activators of human kallikrein-7 zymogen. P49862. purified proKLK7, EDANS-DABCYL substrate fluorescence; 100% is mature enzyme control, 0% vehicle. activation, % at 7 µM. 370,000 tested, 0.9% active. AID 652039;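 active = activation above the mean of all tested compounds plus 3 SD, computed per campaign excluding outliers beyond control limits, cut at about 13% in these data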
Rin1-Abl PPI inh: human Rin1-Abl interaction inhibition. inhibition, % at 7.35 µM. 360,000 tested, 0.4% active. TR-FRET Rin1/Abl binding, biochemical; in the data active = inhibition above about 5%, passing the limit was not always enough
UHRF1 MBD2 ctr: blocks human UHRF1 binding to methylated DNA; Q96T88; UHRF1 binding to methylated oligo, TR-FRET; inhibition, % at 4.4 µM; 370,000 tested, 0.75% active; AID 687016; in the data active = inhibition above about 21%;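 also: UHRF1 SRA domain binding a hemimethylated CpG hairpin DNA probe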
MBD2 DNA inh: blocks human MBD2 binding to methylated DNA. Q9UBB5. TR-FRET, MBD2 binding to methylated oligonucleotide. inhibition, % at 4.4 µM. 370,000 tested, 0.31% active. AID 686964; in the data active = inhibition above about 13%
Numbers stand for hits; - = inactive; . = not tested or not shown; + = active, no number. The list is not random: actives were taken first. Their share in the collection is about 3.1%.

SMILES	Neddylation inh	LEDGF integ inh	proKLK7 act	Rin1-Abl PPI inh	UHRF1 MBD2 ctr	MBD2 DNA inh
COc1cccc(CN(C)C(=O)c2cccnc2SC)c1OC	-	-	-	-	26	-
COc1ccc(NC(=S)Nc2ccc3cn[nH]c3c2)cc1	-	-	-	-	-	-
COc1ccc(CCNC(=O)CSc2cc(=O)[nH]c(N)n2)cc1OC	-	-	-	-	24	-
CCCCCCCNC(=O)COc1ccc2c(c1)C(=O)CC(C)(C)O2	.	-	-	-	-	-
O=C(N/N=C/c1ccc[nH]1)c1ccc(COc2cccc3cccnc23)cc1	+	-	-	-	-	-
O=C1CC(Nc2ccc(N3CCOCC3)cc2)C(=O)N1Cc1ccccc1 (stereo not drawn)	-	22	-	-	-	-
CC(C)C[C@@H](CN1CCC[C@@H]1CN1C(=O)C(=O)NC[C@@H]1Cc1ccccc1)N1C[C@H](Cc2ccccc2)N(CC2CCCCC2)C(=O)C1=O	-	-	-	.	54	-
Cc1cccc(NC(=O)CCS(=O)(=O)c2cccc3nonc23)c1C	-	-	-	-	27	-
CCN(C1CCCCC1)S(=O)(=O)c1ccc(OC)c(C)c1	-	-	-	-	24	-
COC(=O)c1sccc1NC(=O)c1csc(C)c1	-	-	-	-	22	-
NC(=S)Nc1cccc2cc3ccccc3cc12	+	-	-	-	-	-
COc1cc(/C=C(/C#N)c2ccc(F)cc2)ccc1OCc1ccc(C(=O)O)o1	-	-	-	-	-	-
O=C(O)Cn1c(=O)n(Cc2ccccc2)c2ccccc21	-	-	-	-	27.8	-
CCN1C(=O)CC(c2ccccc2)N(C2CCCC2)c2nc(Nc3ccc(C(=O)NC4CCN(C)CC4)cc3OC)ncc21 (stereo not drawn)	.	.	.	10	.	.
COC(=O)c1ccc2c(c1)C(C)(C)C(/C=C/c1ccc(OC)c(OC)c1OC)=[N+]2C	.	-	-	-	-	-
COc1ccc(N2CC(C(=O)N/N=C/c3ccc(C)cc3)CC2=O)cc1 (stereo not drawn)	-	-	-	-	24	-
COc1cc(/C=C2\SC(=S)N(CC(=O)O)C2=O)ccc1OS(=O)(=O)c1ccc(C)cc1	-	-	-	-	25.9	-
O=C(NCCCn1ccnc1)c1cc(-c2ccncc2)nc2ccccc12	-	-	-	-	-	-
CCC(=O)N(C1=C(NC(C)C)C(=O)c2ccccc2C1=O)C(C)C	-	-	-	-	-	-
Cc1ccc(S(=O)(=O)N(C)CC(=O)NNC(=O)CCNS(=O)(=O)c2cccc(C)c2)cc1	-	-	-	-	34	-
N=C1/C(=C\c2ccc(Br)o2)C(=O)N=C2SC(CC(=O)N3CCOCC3)=NN12	-	22	-	-	-	-
O=C(Cc1ccc(-n2cccc2)cc1)NC1CCCCC1	-	-	-	-	-	-
COc1ccc(C(C)=O)cc1COC(=O)c1ccc2c(c1)OCCO2	-	-	-	-	-	-
COc1cc(CN2CCC(n3nccc3NC(=O)c3ccc4c(c3)OCO4)CC2)ccc1O	-	-	-	-	-	-
COC(=O)c1ccc2nc(C3CCCCC3)c(Cc3ccc(C)cc3)n2c1	-	-	-	-	23	-
SMILES	Neddylation inh	LEDGF integ inh	proKLK7 act	Rin1-Abl PPI inh	UHRF1 MBD2 ctr	MBD2 DNA inh
O=C(O)C1Nc2ccc(Br)cc2C2C=CCC12 (stereo not drawn)	-	.	.	6.2	.	.
CCCCCCNC(=O)C1CSCCS(=O)(=O)N1Cc1ccccc1 (stereo not drawn)	.	-	-	.	-	-
COc1ccc(C2(c3ccc(OC)cc3)NC(=O)N(CC(=O)N(C)C)C2=O)cc1	-	-	-	-	-	-
CC(C)C[C@@H](CNCC(=O)[C@H](Cc1ccccc1)NC(=O)c1[nH]cnc1C(=O)N[C@@H](C)CN)NC(=O)c1nc[nH]c1C(=O)N[C@@H](CC(=O)O)C(=O)O	-	-	-	-	-	-
Cc1ccc2nc3c(c(C(=O)O)c2c1)CCC3	-	-	-	-	21	-
CC(Sc1nc2cc([N+](=O)[O-])ccc2n1-c1cccc(C(F)(F)F)c1)C(=O)NC(N)=O (stereo not drawn)	-	-	-	-	95	-
C=CCn1c(-c2ccccc2)nc2nc3ccccc3nc21	.	-	-	-	-	-
O=C(Cc1ccc([N+](=O)[O-])cc1)Nc1ccc2c(c1)CCC2	-	-	-	-	-	-
CCN(CC)c1ccc(N=Cc2ccccc2[N+](=O)[O-])cc1	-	15	-	-	-	-
CC(=O)Nc1ccc2oc(-c3ccccc3)nc2c1	.	-	-	-	23	-
CC(C)c1ccc(CNc2ccc(N3CCOCC3)cc2)cc1	-	-	-	-	-	-
COc1ccc(CNC(=O)C2CCN(c3nnc(N4CCCC4=O)s3)CC2)cc1	-	-	-	-	22	-
COc1cc(C(=O)N2CCSCC2)ccc1OC1CCN(C(C)=O)CC1	-	-	-	-	-	-
NNC(=O)c1ccc(CSc2nc3ccccc3[nH]2)cc1	-	-	-	-	-	-
Cc1c(C)c2c(OCC(=O)N3CCC(C(N)=O)CC3)cc3c(c2oc1=O)CCC(C)(C)O3	.	-	32	-	-	-
COc1ccc(N(CC(=O)Nc2cccc(SC)c2)S(C)(=O)=O)cc1Cl	-	-	-	-	-	-
CCCCNC(=O)C[C@@H]1C[C@@]2(C(=O)OCC)CCCC=C2N(CCC2=CCCCC2)C1=O	-	-	-	.	-	-
CN1CCN(c2nc(-c3ccccc3)c3cc(Cl)ccc3n2)CC1	.	-	-	-	-	-
CCN(CC(=O)NCc1cccs1)C(=O)/C=C/c1cccc(OC)c1OC	+	-	-	-	-	-
O=S(=O)(NCc1ccc2c(c1)OCO2)c1ccc2c(c1)oc1ccccc12	-	-	-	-	29	-
Cc1cc(C)cc(NC(=O)C2(C(=O)C3CC3)CC(c3ccccc3C(F)(F)F)=NO2)c1 (stereo not drawn)	.	-	-	.	-	-
O=C(c1cc2nc(-c3ccco3)cc(C(F)(F)F)n2n1)N1CCCCCC1	+	-	-	-	-	-

Bioassay records (PubChem BioAssay)
